Assay results: PubChem BioAssay (NCATS)
Results filed as inconclusive are left out. Values without a mark were called inactive. Calls of active or inactive are those of the source. Calls follow the shape of the dose curve; as a rule, active = well fitted curve in the direction sought with a large enough effect; inconclusive = small, poorly fitted or top-dose-only effect, or another doubt; inactive = no such curve, though single readings can be large or run the other way.

The compounds below were run against Metallo-beta-lactamase type 2 (Klebsiella pneumoniae) (UniProt C7C422) (assay: qHTS to identify inhibitors of the New Delhi Metallo-beta-lactamase (NDM): assay validation screen against the NCATS LOPAC Collection (AID 1794843;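 as to activity change, negative = inhibition: nitrocefin turnover by NDM-1 measured as 485 nm absorbance at plateau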)). Conditions: NDM-1 enzyme, nitrocefin hydrolysis, absorbance 485 nm; series mostly up to 38.4 µM; activity change, negative = inhibition: at the top concentration.
Excerpt: Assay Submitter (PI): James Inglese Ph.D., Patricia Dranchak Ph.D., Mahesh Aitha Ph.D.
Assay Development and Screening Technology Laboratory (ADST)
National Center for Advancing Translational Sciences (NCATS), Rockville, MD
National Institute of Health (NIH), Bethesda, Maryland
The metallo-beta-lactamases (MBL) are a main antibiotic resistance mechanism evolved by bacteria. There is an urgent clinical need for MBL inhibitors to mitigate this growing threat. To support a machine-based learning study, qHTS has been used to experimentally test inhibitors identified by prediction tools.
PROTOCOL TABLE (as described by Inglese et al., 2007)
SEQUENCE No. (e.g., 1, 2, 3, etc.); […] (e.g., enzyme, Incubation, Reagent, etc.); VALUE; DESCRIPTION
1; NDM-1; 4 uL of 3 nM enzyme in 50 mM HEPES (pH 7.0), 1 uM Zn2SO4, 0.01% Tween20; Use BioRaptr to dispense into Aurora black, clear bottom low base 1536-well plates
2; Compounds; 23 nL; Use Pin Tool (Wako) to transfer DMSO control and library compounds in DMSO
4; Reagent; 2 uL of 50 uM nitrocefin
6; Detector; Absorbance at 485 nm (bandwidth = 5 nm, 25 flashes/well) on Tecan Infinity
NOTES (numbers refer to sequence above)
1; Column 1 of each plate received assay buffer without enzyme and columns 2-48 received enzyme for a final assay concentration of 2 nM.
2; Control plate contained DMSO in columns 1, 2, 3, and 4.
3; Compound interaction with enzyme.
5; Substrate interaction with enzyme, plateau phase of kinetics.
6; Default reader settings were applied for absorbance read at 485 nm, bandwidth = 5 nm, 25 flashes/well.
Inglese J, Shamu CE, Guy RK. 2007. Reporting data from high-throughput screening of small-molecule libraries. Nat Chem Biol. doi:10.1038/nchembio0807-438
Yasgar A, Shinn P, Jadhav A, Auld D, Michael S, Zheng W, Austin CP, Inglese J, Simeonov A. 2008. Compound Management for Quantitative High-Throughput Screening. J Lab Autom 13:79 - 89. doi:10.1016/j.jala.2007.12.004
% is scaled to controls: 0 for no effect and ±100 for the full control effect; potency is read from the fitted curve at half-maximal effect.

Sequence of Metallo-beta-lactamase type 2 (Klebsiella pneumoniae) (C7C422 whole entry, looked up): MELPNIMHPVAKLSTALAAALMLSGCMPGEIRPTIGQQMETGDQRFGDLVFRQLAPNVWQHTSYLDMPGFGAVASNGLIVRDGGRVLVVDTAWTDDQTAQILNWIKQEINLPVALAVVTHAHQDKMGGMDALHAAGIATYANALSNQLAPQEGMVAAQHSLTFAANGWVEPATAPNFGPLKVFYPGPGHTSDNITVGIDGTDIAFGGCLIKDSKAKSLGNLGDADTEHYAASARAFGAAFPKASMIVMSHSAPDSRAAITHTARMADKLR

SMILES | activity change, negative = inhibition [%] | Potency
CN1CCN(C2=Nc3ccccc3Oc3ccc(Cl)cc32)CC1 | 2.55 | –
O=C(O)CN(CCN(CC(=O)O)CC(=O)O)CCN(CC(=O)O)CC(=O)O | – | 2820 nM (active)
N[C@@H](COP(=O)(O)O)C(=O)O | -10.7 | –
CCOC(=O)c1cnc2c(cnn2CC)c1NN=C(C)C | 4.4 | –
CCN(CC)CCNC(=O)c1ccc(NC(C)=O)cc1 | 4.84 | –
COCCCC/C(=N\OCCN)c1ccc(C(F)(F)F)cc1 | 11.3 | –
CCN(CC)CCNC(=O)c1cc(S(C)(=O)=O)ccc1OC | 24.1 | –
CCOC(=O)C1=C(C)NC(C)=C(C(=O)OC)C1c1cccc([N+](=O)[O-])c1 (stereo not given) | -2.5 | –
CN/C(=C\[N+](=O)[O-])NCCSCc1ccc(CN(C)C)o1 | 0.297 | –
CCN1CCc2nc(N)oc2CC1 | -2.51 | –
NC(N)=NC(=O)Cc1c(Cl)cccc1Cl | 6.76 | –
COC(=O)[C@H]1[C@H]2C[C@@H]3c4[nH]c5cc(OC)ccc5c4CCN3C[C@H]2C[C@@H](OC(=O)c2cc(OC)c(OC)c(OC)c2)[C@@H]1OC | -4.16 | –
CC[N+](C)(C)c1cccc(O)c1 | 1.77 | –
CCn1cc(C(=O)O)c(=O)c2cc3c(cc21)OCO3 | -0.872 | –
CCC(=O)c1ccc2c(c1)N(CCCN(C)C)c1ccccc1S2 | 3.81 | –
COc1ccc2c(c1OC)C(=O)O[C@@H]2[C@H]1c2c(cc3c(c2OC)OCO3)CCN1C | -8.43 | –
CC(C)[N+](C)(CCOC(=O)C1c2ccccc2Oc2ccccc21)C(C)C | -11.5 | –
CCc1cccc(N(C)C(N)=Nc2cccc3ccccc23)c1 | -0.622 | –
Cc1nnc(SCC2=C(C(=O)O)N3C(=O)[C@@H](NC(=O)Cn4cnnn4)[C@H]3SC2)s1 | -11.3 | –
CCN(CC)CC(=O)Nc1c(C)cccc1C | 0.0918 | –

SMILES | activity change, negative = inhibition [%] | Potency
NC(Cc1ccc(Cl)cc1)C(=O)O (stereo not given) | -21.6 | –
CC(N=C(NC#N)Nc1ccncc1)C(C)(C)C (stereo not given) | -2.27 | –
Cc1ccc(=O)n(-c2ccccc2)c1 | 0.594 | –
CC(C)NNC(=O)c1ccncc1 | -0.246 | –
O=C(CCCN1CCC(O)(c2cccc(C(F)(F)F)c2)CC1)c1ccc(F)cc1 | -0.717 | –
Cc1ccc(Cl)c(Nc2ccccc2C(=O)O)c1Cl | -9.38 | –
CC(C)(C)c1ccc(C(=O)CCCN2CCC(OC(c3ccccc3)c3ccccc3)CC2)cc1 | -1.55 | –
NC(N)=N/N=C/c1c(Cl)cccc1Cl | -2.12 | –
CC(C)(C)NCC(O)c1cc(O)cc(O)c1 (stereo not given) | -5.15 | –
CCNC(=O)N1CCN(CCCC(c2ccc(F)cc2)c2ccc(F)cc2)CC1 | 8.16 | –
CCCN(CCC)CCc1cccc2c1CC(=O)N2 | -2.94 | –
COC(=O)C1=C(C)NC(C)=C(C(=O)OCCN(C)Cc2ccccc2)C1c1cccc([N+](=O)[O-])c1 (stereo not given) | 1.92 | –
OCCN1CCN(CC/C=C2/c3ccccc3Sc3ccc(C(F)(F)F)cc32)CC1 | -13.3 | –
CC(=O)Oc1cc(C(C)C)c(OCCN(C)C)cc1C | -3.89 | –
C[C@]12CC[C@@H]3c4ccc(O)cc4C[C@@H](CCCCCCCCCS(=O)CCCC(F)(F)C(F)(F)F)[C@H]3[C@@H]1CC[C@@H]2O (stereo not given in full) | 8.52 | –
COc1ccc(CN(CCN(C)C)c2ccccn2)cc1 | -1.97 | –
CN(C(=O)CCCOc1ccc2[nH]c(=O)ccc2c1)C1CCCCC1 | -1.39 | –
CN(C)C/C=C(/c1ccc(Br)cc1)c1cccnc1 | -9.35 | –
c1cnc(N2CCN(Cc3ccc4c(c3)OCO4)CC2)nc1 | -9.91 | –
COc1cc2c(cc1OC)-c1cc(=Nc3c(C)cc(C)cc3C)n(C)c(=O)n1CC2 | 28.4 | –
